# Unmarked numbers belong to inactive results. Calls of active or inactive are those of the source. Calls follow the shape of the dose curve; as a rule, active = well fitted activation curve with a large enough effect; inconclusive = small, poorly fitted or top-dose-only effect; inactive = flat fitted curve, though single readings scatter.
# Experiment: Cellular Toxicity (caspase-3) Mesangial (AID 660);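 also: combined caspase 3 and 7 activity read by Caspase-Glo luminescence; cells exposed to compound for 16 h before the caspase read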
# Conditions: mesangial cells, normalized: DMSO 0%, 100 µM tamoxifen 100%; at 91.7 µM (top of the series)
# Summary of the method: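 Human renal glomerular mesangial cells, 1000/well, 5 h at 37 C before 16 h compound treatment. Caspase-Glo 3/7 luminescence after 20 min; normalized to DMSO and 100 uM tamoxifen, AC50 from Hill fit.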
row,SMILES,caspase-3 activation
1,Nc1cccc(N)c1,0.868%
2,O=CNc1ccccc1,-0.303%
3,O=[N+]([O-])c1cccc(Cl)c1,-0.653%
4,ON=C1CCCCC1,0.894%
5,C=C(C)C(N)=O,-0.474%
6,Cc1cc(C)c(N)cc1C,-0.153%
7,Nc1c(Cl)cc(Cl)cc1Cl,0.75%
8,C1COC1,0.626%
9,Nc1ccc(F)cc1F,-0.571%
10,CNc1ccccc1,1.7%
11,CCc1ccccc1O,-0.562%
12,CCOC(=O)OCC,-0.584%
13,CCCOCC(C)O (stereo not given),0.289%
14,O=[N+]([O-])c1c(Cl)cc(Cl)cc1Cl,-0.0612%
15,CNC(=O)c1ccccc1,0.192%
16,CCCC(Cl)CCCC(Cl)CCC(Cl)CCC(Cl)CCC(Cl)CCCC(Cl)CCC (stereo not given),1.24%
17,Cc1cccc(C(=O)O)c1,-1.17%
18,O=[N+]([O-])c1ccc(Cl)cc1Cl,0.652%
19,Nc1cccc(C(F)(F)F)c1,2.31%
20,CC(=O)c1nccs1,0.103%

row,SMILES,caspase-3 activation
1,Cc1ccc2cccnc2c1,0.42%
2,CCN(C(=O)N(CC)c1ccccc1)c1ccccc1,0.257%
3,O=[N+]([O-])c1ccc2nc[nH]c2c1,0.38%
4,CCCCC(CC)COCC1CO1 (stereo not given),-0.684%
5,O=C(O)c1ccccc1[N+](=O)[O-],0.745%
6,O=Cc1cccc(Br)c1,1.82%
7,C=CCn1c(=O)n(CC=C)c(=O)n(CC=C)c1=O,-1.07%
8,Cc1ccc(Br)cc1,-0.699%
9,Cc1ccc(C)c([N+](=O)[O-])c1,0.386%
10,Nc1nc(CC(=O)O)cs1,0.647%
11,CC1=C(/C=C/C(C)=C/C=C/C(C)=C\C=O)C(C)(C)CCC1,90.3% (active)
12,Cc1ccccc1C#N,0.378%
13,C=C(C)C(=O)OCCCCCCCCCC,-0.0364%
14,CCOc1cccc(N)c1,0.896%
15,OC/C(Br)=C(\Br)CO,0.44%
16,CCCCCCCCC/C=C/CC1CC(=O)OC1=O (stereo not given),0.816%
17,C=CC(=O)OCCCC,0.429%
18,CCCCCCCN,1.08%
19,c1ccc(Nc2ccccc2)cc1,-0.717%
20,O=c1[nH][nH]c(=O)c2cc([N+](=O)[O-])ccc12,-0.0154%
